Compound activity: PubChem BioAssay, several laboratories
S1P3 antag = S1P3 receptor antagonists, primary screen, cell-based; CHO S1P3 NFAT-BLA reporter, FRET fluorescence, antagonist mode; AID 485, 2006; inhibition, % at 4.98 µM; Sphingosine 1-phosphate receptor 3 (Homo sapiens), Q99500; actives 0.27% (n = 170,000);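 active = inhibition above the plate cutoff, the mean inhibition of test wells on that plate plus 3 SD, cut at about 28% in these data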;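 also: cells challenged with S1P at its EC80 of 0.8 µM; blue over green emission ratio from cleaved BLA substrate after 4 h stimulation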
Target sequence (Q99500 whole entry, looked up): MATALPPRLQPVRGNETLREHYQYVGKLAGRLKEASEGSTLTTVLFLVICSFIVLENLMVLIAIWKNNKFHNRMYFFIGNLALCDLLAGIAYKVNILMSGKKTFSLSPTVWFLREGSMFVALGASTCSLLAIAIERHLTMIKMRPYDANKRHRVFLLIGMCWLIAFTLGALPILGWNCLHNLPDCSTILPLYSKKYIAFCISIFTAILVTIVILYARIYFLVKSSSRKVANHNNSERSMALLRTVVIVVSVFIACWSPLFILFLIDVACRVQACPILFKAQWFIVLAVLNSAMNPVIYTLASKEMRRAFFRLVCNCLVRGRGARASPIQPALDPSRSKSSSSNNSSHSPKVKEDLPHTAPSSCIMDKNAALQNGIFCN
EP2 modulator = EP2 receptor modulators, cAMP readout, primary screen, cell-based, HTRF cAMP, PGE2 stimulation. EP2-expressing cells, cAMP HTRF FRET, PGE2 co-stimulation. induction, % at 25 µM. Prostaglandin E2 receptor EP2 subtype (Homo sapiens), P43116. actives 0.83% (n = 260,000);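 active = compounds whose cAMP rise, as percent of the full-agonist control response, exceeds 60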;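 also: rat C6 glioma line stably carrying human EP2 under a CMV promoter; the protocol text gives 20 µM as final concentration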
PGE2 EP2 inh = human EP2 receptor antagonists, primary screen, TR-FRET cAMP, C6 glioma cells. Prostaglandin E2 receptor EP2 subtype (Homo sapiens), P43116. actives 0.52% (n = 260,000). inhibition, % at 25 µM. AID 1422, 2008. C6 glioma cells expressing human EP2; cells stimulated with saturating PGE2;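 active = percent inhibition above 40 after rounding to a whole number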;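 also: rat C6 glioma host cells with rolipram phosphodiesterase inhibitor present; the protocol text gives 20 µM as final concentration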
S1P4 antag = S1P4 receptor antagonists, primary screen, cell-based; actives 0.26% (n = 220,000); AID 1510, 2009; inhibition, % at 4.98 µM; Sphingosine 1-phosphate receptor 4 (Homo sapiens), O95977; S1P4-expressing cells, antagonist mode, reporter read-out; in the data active = inhibition above about 29%
S1P4 agonist = S1P4 receptor agonists, primary screen, cell-based | Sphingosine 1-phosphate receptor 4 (Homo sapiens), O95977 | S1P4-expressing cell line, agonist reporter assay | activation, % at 4.98 µM | actives 0.35% (n = 220,000) | AID 1509, 2009; in the data active = activation above about 11%
Hits are given with their value; – = inactive; · = no result shown. Most compounds without a hit are left out; they make up all but 1.9% or so of the library.

SMILES	S1P3 antag	EP2 modulator	PGE2 EP2 inh	S1P4 antag	S1P4 agonist
C[C@]12CC[C@H](O)C[C@@H]1CC[C@H]1[C@H]2CC[C@@]2(C)[C@H](C3=CC(=O)OC3)[C@H](O)C[C@]12O	·	–	43	·	·
CC(=O)c1c(O)n(-c2cccc(Cl)c2)c(=O)[nH]c1=O (tested in a mixture with another compound)	–	–	–	–	–
CCCSc1nc2ccccc2c(=O)n1-c1ccccc1C	·	75	–	·	·
COc1ccc(C(=O)O[C@@H]2CC[C@@]3(C)[C@@H]4CC[C@@H]5[C@@]6(O)C[C@@H](O)[C@@]7(O)[C@@H](CN8C[C@H](C)CC[C@H]8[C@]7(C)O)[C@]6(O)C[C@@]53O[C@@]42O)cc1OC	·	–	45	·	·
CCCn1nc2ccccc2c1P(=O)(N1CCOCC1)N1CCOCC1	106	–	–	–	–
CCn1nc(-c2cccs2)nc2c(=O)n(C)c(=O)nc1-2	106	–	·	·	·
COc1cc2c(cc1OC)C13CCN4CC5=CCOC6CC(=O)N2C1C6C5CC43 (stereo not drawn) (tested in a mixture with another compound)	–	–	–	–	–
CC(=O)O/C(=C1\C[C@@H]2[C@H]3CC=C4C[C@@H](OC(C)=O)CC[C@]4(C)[C@@H]3CC[C@@]2(C)C1=O)C(F)(F)F	·	–	47	·	·
Cn1cc(C(=O)NP(=O)(N2CCOCC2)N2CCOCC2)c2ccccc21	–	–	–	–	–
CCOc1ccc(-n2c(/C=C/c3ccc([N+](=O)[O-])o3)nc3ccccc3c2=O)cc1	·	–	–	·	·
Cc1ccc(NC(=[OH+])c2cc3ccccc3cc2O)c(C)c1.Cc1ccc(NC(=[OH+])c2cc3ccccc3cc2O)c(C)c1.[Ni]	·	–	43	·	·
CN1CCN(C(=O)OC2c3nccnc3C(=O)N2c2ccc(Cl)cn2)CC1 (stereo not drawn)	110	–	–	–	–
CCCc1nc2ccccc2c(=O)n1-c1ccccc1	·	–	–	·	·
COc1cc2c(cc1OC)[C@@]13CCN4C=C5CCO[C@H]6CC(=O)N2[C@H]1[C@H]6[C@H]5C[C@H]43	·	–	53	·	·
O=[N+]([O-])c1cc(S(=O)(=O)c2ccc(O)c([N+](=O)[O-])c2)ccc1O	–	–	–	–	–
Nc1cc[c]([Hg])cc1.Nc1nc2c(ncn2[C@H]2O[C@H](CO)[C@@H](O)[C@@H]2O)c(=[SH+])[nH]1	·	–	104	·	·
Nc1nc(=S)c2ncn(C3OC(CO)C(O)C3O)c2[nH]1 (stereo not drawn)	–	–	–	–	–
Cc1cc(Cl)ccc1OCC(=O)N1CCN(C)CC1	–	–	–	–	–
O=S(=O)(O)/C(=C\c1ccccc1)c1ccccc1 (tested in a mixture with another compound)	·	–	46	·	·
CCn1nc(CC(=O)N(CCN(C)C)C2CCN(C)CC2)c2ccccc2c1=O	·	–	–	·	·
CN(C)CCN(C(=O)Cc1csc(Nc2ccccc2F)n1)C1CCN(C)CC1	·	–	–	·	·
CC(C)n1c(O)c(C2c3cc(Cl)ccc3Oc3[nH]c(=O)n(C(C)C)c(=O)c32)c(=O)[nH]c1=O (stereo not drawn)	–	–	–	35	–
CC1=C(O)C(=O)C=C2C1=CC=C1[C@@]2(C)CC[C@@]2(C)[C@@H]3C[C@](C)(C(=O)O)CC[C@]3(C)CC[C@]12C	·	–	110	·	·
CCOc1ccc(-n2c(-c3cccs3)nc3ccccc3c2=O)cc1	–	–	–	–	–
C[C@@H]1O[C@H](OC2[C@@H](O)[C@H](O)C(O)[C@H](O)[C@H]2O)[C@@H](N)C[C@H]1N=C(N)C(=O)O (stereo partly drawn)	·	–	51	·	·
C#CCOc1ccc(CN2C3CCC2CC(O)(c2ccccc2F)C3)cc1OC (stereo not drawn)	·	–	–	·	·
C[As+](C)(c1ccc(Br)c([N+](=O)[O-])c1)c1ccc(Br)c([N+](=O)[O-])c1.O=[N+]([O-])O	·	–	44	·	·
NCC(=O)c1ccccc1	·	–	–	·	·
CC1C[C@H]2CC(=O)[C@H]3CCCN4CCC[C@H]2[C@]34C1 (stereo partly drawn)	·	–	–	·	·
